The sample as a whole holds a higher share of hits than the screen did.
Pf Dd2 inh: Plasmodium falciparum Dd2 growth inhibition; 4.3% of 120,000 active; Potency, µM (titrated, usually from 28.9 µM), usual class: inhibitors; P. falciparum Dd2 growth, SYBR Green, 72 h; active means well fitted inhibition curve with a large enough effect; further: nearly all actives have a fitted effect of over 65% in size
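Readout: SYBR Green fluorescence, 485 nm excitation, 535 nm emission, after ~16 h lysis at 37C. Before that, Dd2-infected red cells (2.5% hematocrit) grew 72 h with compound, 29 uM top final concentration.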
Of the large screens only hits and unclear results are named; the others gave an inactive call.

Cc1ccc(C2NC(=O)N(CC(=O)Nc3ccc4c(c3)OCO4)C3=C2C(=O)OC3)cc1 (stereo unspecified)	none
O=C(NCc1ccnc2[nH]ccc12)C1CCCC1	none
CC(=O)Nc1ccc(C2(C(=O)O)CCCCC2)cc1	none
O=C(CC[C@@H]1CNC(=O)[C@@H]2C[C@H](NCc3ccc(F)cc3)CN12)NCc1ccc(F)cc1	none
COCCCNC(=O)C1(C)CN(Cc2ccccc2)Cc2ccc(NCC(C)C)nc21 (stereo unspecified)	none
COc1ccc(C(C(=O)O)N2CCCN(c3ncccn3)CC2)c(OC)n1 (stereo unspecified)	none
Cc1cc(OCC(=O)NCC2(N3CCOCC3)CCCCC2)ccc1Cl	none
Cc1noc(C)c1[S+](=O)([O-])N1CCC(N2CCC[S+]2(=O)[O-])CC1	none
Oc1cc(-c2cccc(Cl)c2)cc2c1OCCN(c1cc(C3CC3)ncn1)C2	none
O=C(NCCc1noc(C2CC2)n1)C1CCCC1	none
O=C(NCCCc1nc2ccc(Cl)cc2[nH]1)[C@H]1CCC[C@@H](O)C1	none
O=C(CN1C(=O)NC2(CCOCC2)C1=O)Nc1ccccc1F	none
CC(CCc1ccccc1)NC(=O)Cn1cccc1-c1nc(-c2ccccc2)no1 (stereo unspecified)	none
c1ccc(C(CNc2nccc(-c3ccncc3)n2)N2CCOCC2)nc1 (stereo unspecified)	none
CCCCCC(=O)N[C@H]1C[C@@H](Cc2cc(COc3ccccc3)on2)C1(C)C	Pf Dd2 inh 11.2µM
CCN1CCN(CC(O)COc2cccc(CN(C)Cc3cc(C)on3)c2)CC1 (stereo unspecified)	none
Cc1cnc(C(=O)NC2C[C@H]3CC[C@@H](C2)N3C(=O)c2ccc(Br)o2)cn1 (stereo partly specified)	none
COc1ccc(N2CC(C(=O)NCCCc3ccccc3)NC2=O)cc1 (stereo unspecified)	none
COc1ccccc1CNC(=O)c1ccc2c(c1)N(C)C1CCCN1C2=O (stereo unspecified)	none
O=C(NC[C@H]1OC[C@@H](NCc2ccccc2O)[C@@H]1O)Nc1ccccc1	none
Cc1noc(-c2ccc(C(C)(C)C)cc2)c1C(=O)NCc1cc(F)cc(F)c1	Pf Dd2 inh 10µM
COc1ccc(CCNC(=O)C2CCCCC(=O)N2C)cc1OC (stereo unspecified)	none
CC(C)(C)c1ccc(-c2cc(C[C@H]3CNCC[C@H]3CC(=O)N3CCCCC3)no2)cc1	Pf Dd2 inh 5µM
CN(CC1CCOC1)C(=O)NCc1cccc(F)c1 (stereo unspecified)	none
Cc1nnc(N2CCC(C(=O)NCCc3ccccc3)CC2)c2nn(-c3ccccc3)c(C)c12	none
CCOCCCNC(=O)N1CCC(Cc2nc(-c3ccncc3)n[nH]2)CC1	none
Cc1nc2c(C(=O)NC(C)c3ccccc3)cnn2c(C)c1Cc1ccccc1 (stereo unspecified)	Pf Dd2 inh 8.9µM
CC1CCc2c(sc(NC(=O)Cc3ccccc3)c2C(=O)Nc2ccc(Cl)cc2)C1 (stereo unspecified)	Pf Dd2 inh 10µM
CC(C)NC(=O)N1CCCCCNC(=O)[C@@H]2CCCC[C@@H]21	none
CC(C)(C)c1ccc(CN2CCN(Cc3cc4n(n3)CCNC4)CC2)cc1	none
COc1ccccc1C(O)c1nc(Nc2ccc(Cl)cc2F)n[nH]1 (stereo unspecified)	none
Cc1ccc(-c2cc3c(=O)n(CCNC(=O)c4cc(Cl)ccc4F)ccn3n2)c(C)c1	none
COc1ccc2c(C)c(C(=O)N3CCC(c4nc(C(C)C)no4)CC3)oc2c1	none
COc1cccc(CNC(=O)CC2CCOCC2)c1OC	none
COc1ccc(CN2CC[C@H](c3nnc(-c4ccncc4)o3)C2)cc1	none
COc1cccc(C2C(C(=O)Nc3ccccc3)=C(C)Nc3nc(-c4ccccc4)nn32)c1 (stereo unspecified)	none
COCC(=O)NC1CCc2nnc(C3CC3)n2CC1 (stereo unspecified)	none
COC(=O)C1=C(C)N=C2SC=C(CC(=O)NCC3CCCO3)N2C1c1ccccc1OC (stereo unspecified)	none
COc1ccccc1CCNC(=O)Cc1c(C)c2c(cc(C)c3c(C)c(C)oc32)oc1=O	none
CCc1cccc(C)c1Nc1c(-c2ccc(N(C)C)cc2)nc2cnccn12	none
CCOc1ccc(-n2nc3ccc(NC(=O)COc4ccccc4)cc3n2)cc1	none
COCCNc1ncnc2c1CN(c1ccc(OC)cc1)C(=O)CN2C	none
O=C(c1ccccc1)N1C[C@H]2OC(=O)N(CCc3cccc(Cl)c3)[C@H]2C1	none
CC(C)(C)C(=O)N[C@H]1C[C@@H](Cc2cc(COc3ccccc3)on2)C1(C)C	none
COc1ccc(C(=O)N2CCCC(c3nn(-c4ccccc4)c(=O)[nH]3)C2)cc1 (stereo unspecified)	none
COc1ccc2cc(CN3CCC(N(C)C)C3)c(-c3cccc(C)c3)nc2c1 (stereo unspecified)	Pf Dd2 inh 11µM
CCc1ccc(C(=O)N2CC(c3nnc(-c4ccncc4)o3)C3(CCOCC3)C2)cc1 (stereo unspecified)	none
COC(=O)c1c(NC(=O)c2ccc(S(=O)(=O)N3CCCC(C)C3)cc2)sc2c1CCN(C(C)C)C2 (stereo unspecified)	Pf Dd2 inh 8.91µM
O=C(NCC(F)F)C1CN(c2ccccc2)C(=O)N1 (stereo unspecified)	none
CC1=C[C@@H](CNCc2ccc(Cl)cc2)[C@H](C(C)C)C[C@H]1Cc1nnc(-c2cncn2C)o1	Pf Dd2 inh 4µM
Cc1ccc(Cn2c(C3CCN(C(=O)c4ccc(C#N)cc4)CC3)n[nH]c2=O)cc1	none
O=C1CO[C@H]2CCN(CCCc3ccccc3)CC[C@@H]2N1Cc1ccccc1	Pf Dd2 inh 4µM
O=C(NCc1ccc(F)cc1)c1ccc(CSc2nc3ccncc3n2Cc2ccc(F)cc2)cc1	Pf Dd2 inh 11µM
O=C(COCC1CCCCO1)N1CCn2nc(Cc3ccccc3)cc2C1 (stereo unspecified)	none
CCn1nccc1C(=O)N1C[C@@H](Oc2ccccc2)C[C@H]1C(=O)NCCOC	none
O=C(Cc1ccc(N2CCNC2=O)cc1)N1CCC2(CC1)[C@H](O)C[C@@H]2O	none
CN1C(=O)[C@H]2CN(Cc3ccc(Cl)c(F)c3)C[C@H]2C1=O	none
COCCC1(N(C)C)CCN(C(=O)c2ccnn2C)CC1	none
CC(C)c1ccc(CN2CCc3ncc(C(=O)Nc4ccccc4)n3CC2)cc1	Pf Dd2 inh 13µM
CNC(=O)[C@@H](c1ccccc1OC)N1CCC[C@H]1C(=O)NCC1CC1	none
Cn1cncc1-c1nnc([C@H]2CCN(Cc3cccc(C#N)c3)C2)o1	none
O=C(N[C@H]1C[C@H]2C(=O)Nc3cc(Cl)ccc3C(=O)N2C1)c1ccccc1	none
COc1ccc(-c2noc([C@@H]3CCCN3C(=O)c3ccc(F)cc3Cl)n2)cc1	none
CS(=O)(=O)N1CCC2(CCC(=O)N(CC3CCCO3)C2)CC1 (stereo unspecified)	none
Cc1c(-c2ccc(Br)cc2)c(=O)oc2ccc(OC(=O)N3CCOCC3)cc12	none
COc1cccc(NS(=O)(=O)c2ccc3[nH]c4c(c3c2)CCCCCC4)c1	none
CCN(CC)[C@H]1[C@@H]2OC[C@@H](O2)[C@@H](NCC2CCCCC2)[C@@H]1O	Pf Dd2 inh 10µM
CC(C)(C)OC(=O)N1CCC(c2c(C(=O)N3CCN(c4ccccc4F)CC3)cnn2-c2ccccc2Cl)CC1	Pf Dd2 inh 13µM
